# Results filed as inconclusive are left out. Entries that show only a call come without a potency. Activity calls are given as the source filed them. Unless noted, calls come from the whole dose curve; as a rule, active = well fitted curve in the direction sought with a large enough effect; inconclusive = small, poorly fitted or top-dose-only effect, or another doubt; inactive = no such curve, though single readings can be large; an effect the other way counts as inactive or inconclusive.
# Columns and labels:
# [1] = qHTS for Inhibitors of Plasmodium falciparum (CP250) proliferation (AID 504320)
# How it was run: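 Parasite growth measured as SYBR Green DNA fluorescence (ex 485, em 535 nm) after overnight lysis following 72 h culture at 37 °C, 0.3% parasitemia, 2.5% hematocrit. Values normalized against DMSO and 0.29 uM artemisinin controls, with plate-stack correction.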
# [2] = target: Atrial natriuretic peptide receptor 1 (Homo sapiens) (UniProt P16066); assay: Natriuretic polypeptide receptor (hNpr1) antagonism - Pilot CMLD screen (AID 1347052; calls by dose curve;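 note: HEK293 cells with hNpr1 stimulated by hNppA peptide at 0.1 nM; cGMP level read as GloSensor luciferase luminescence after agonist stimulation; series mostly up to about 9.2 µM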)
# [3] = target: Furin (Homo sapiens) (UniProt P09958); assay: Furin counterscreen qHTS for Zika virus inhibitors (AID 1347149); note: nearly all actives have a fitted effect of over 70% in size; note: potency is the fitted concentration of half-maximal effect
# How it was run: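 Counterscreen measures cleavage of 2 microM BOC-RVRR-AMC, below its ~15 microM Km, by 5 nM full-length human furin at pH 7.0 after a 15-min compound preincubation. Inhibition derives from the 15-min fluorescence increase at 37C.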
# [4] = target: N-terminal Xaa-Pro-Lys N-methyltransferase 1 (Homo sapiens) (UniProt Q9BV86); assay: qHTS Assay for Inhibitors of N-terminal methyltransferase 1 (NTMT1): LOPAC validation of the NTMT1 SAHH-coupled ThioGlo3 Assay (AID 1347143);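 note: SAH from peptide methylation measured as thiol fluorescence via SAHH coupling and ThioGlo3; potency is the fitted concentration of half-maximal effect; nearly all actives have a fitted effect of over 70% in size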
# How it was run: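 In this qHTS pilot against the LOPAC set, 125nM NTMT1 met compounds tested at multiple concentrations, and fluorescence was normalized to background.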
# [5] = tested on: Zika virus NS2B-NS3 protease (linked construct); assay: Confirmatory screen NINDS AMC qHTS for Zika virus inhibitors (AID 1347152); note: potency is the fitted concentration of half-maximal effect; nearly all actives have a fitted effect of over 70% in size
# How it was run: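 Enzyme (1 nM, linked construct) was preincubated with compound for 15 minutes at room temperature in 10 mM Tris-HCl pH 8.0 with 0.01% Tween 20. Bz-Nle-Lys-Arg-Arg-AMC was then added to 10 microM, and AMC fluorescence was recorded immediately and after 15 minutes.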
# [6] = tested on: Zika virus NS2B-NS3 protease (unlinked complex); assay: Confirmatory screen GU AMC qHTS for Zika virus inhibitors (AID 1347153); note: potency is the fitted concentration of half-maximal effect; nearly all actives have a fitted effect of over 70% in size
# How it was run: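 Noncovalent NS2B hydrophilic domain/NS3 protease complex (25 nM) in 10 mM Tris-HCl pH 8.0, 0.01% Tween 20 was preincubated 15 min at room temperature with compounds. Then 10 µM AMC substrate (Km 18.3 µM) was added; fluorescence was read over 15 min and fitted to a 4-parameter Hill equation.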
# [7] = ZIKV-mCherry secondary qHTS for Zika virus inhibitors (AID 1347158); note: top concentration of the series differs between compounds
# How it was run: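 Percent infection is the share of Hoechst-identified Vero nuclei with mCherry signal above 450 RFU (3 SD over negative controls). Cells were infected with recombinant ZIKV-mCherry at MOI 1 after compound addition and imaged 48–72 h later.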
# [8] = tested on: Zika virus NS2B-NS3 protease (linked); assay: 384 well plate NINDS AMC confirmatory qHTS for Zika virus inhibitors (AID 1347163); note: potency is the fitted concentration of half-maximal effect; nearly all actives have a fitted effect of over 50% in size
# How it was run: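 Fluorescence at 355/460 nm was read after 25 minutes of cleavage of 30 microM Ac-VKTGKR-AMC at room temperature, in the dark. Before substrate addition, compounds (up to 1 mM final) sat ~15 minutes with 5, 30 or 60 nM linked protease. Signals were normalized to no-enzyme and no-inhibitor wells.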
# [9] = tested on: Zika virus NS2B-NS3 protease (linked construct); assay: 384 well plate NINDS Rhodamine confirmatory qHTS for Zika virus inhibitors (AID 1347164);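 note: fluorescence from protease cleavage of Ac-LKRR-rhodamine 110 substrate; potency is the fitted concentration of half-maximal effect; nearly all actives have a fitted effect of over 65% in size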
# How it was run: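 Enzyme (final 5/30/60 nM) + cpd (DMSO), ~15 min; add Ac-LKRR-Rd 10 microM final; 25 min RT, dark; FI ex 485/em 538; normalized to no-enzyme, no-inhibitor ctrls; aprotinin intraplate ctrl.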
# [10] = Tertiary RLuc qRT-PCR qHTS assay for Zika virus inhibitors (AID 1347169); note: potency is the fitted concentration of half-maximal effect; nearly all actives have a fitted effect of over 55% in size
# How it was run: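 Vero, 1,000 cells/well, o/n 37 C; cpd pinned in DMSO; ZIKV-RLuc Cambodian, MOI 1-2, 48-72 h 37 C; live-cell RLuc substrate, lum read at 1-1.5 h.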
# Chain of Atrial natriuretic peptide receptor 1 (Homo sapiens) (P16066 whole entry, looked up): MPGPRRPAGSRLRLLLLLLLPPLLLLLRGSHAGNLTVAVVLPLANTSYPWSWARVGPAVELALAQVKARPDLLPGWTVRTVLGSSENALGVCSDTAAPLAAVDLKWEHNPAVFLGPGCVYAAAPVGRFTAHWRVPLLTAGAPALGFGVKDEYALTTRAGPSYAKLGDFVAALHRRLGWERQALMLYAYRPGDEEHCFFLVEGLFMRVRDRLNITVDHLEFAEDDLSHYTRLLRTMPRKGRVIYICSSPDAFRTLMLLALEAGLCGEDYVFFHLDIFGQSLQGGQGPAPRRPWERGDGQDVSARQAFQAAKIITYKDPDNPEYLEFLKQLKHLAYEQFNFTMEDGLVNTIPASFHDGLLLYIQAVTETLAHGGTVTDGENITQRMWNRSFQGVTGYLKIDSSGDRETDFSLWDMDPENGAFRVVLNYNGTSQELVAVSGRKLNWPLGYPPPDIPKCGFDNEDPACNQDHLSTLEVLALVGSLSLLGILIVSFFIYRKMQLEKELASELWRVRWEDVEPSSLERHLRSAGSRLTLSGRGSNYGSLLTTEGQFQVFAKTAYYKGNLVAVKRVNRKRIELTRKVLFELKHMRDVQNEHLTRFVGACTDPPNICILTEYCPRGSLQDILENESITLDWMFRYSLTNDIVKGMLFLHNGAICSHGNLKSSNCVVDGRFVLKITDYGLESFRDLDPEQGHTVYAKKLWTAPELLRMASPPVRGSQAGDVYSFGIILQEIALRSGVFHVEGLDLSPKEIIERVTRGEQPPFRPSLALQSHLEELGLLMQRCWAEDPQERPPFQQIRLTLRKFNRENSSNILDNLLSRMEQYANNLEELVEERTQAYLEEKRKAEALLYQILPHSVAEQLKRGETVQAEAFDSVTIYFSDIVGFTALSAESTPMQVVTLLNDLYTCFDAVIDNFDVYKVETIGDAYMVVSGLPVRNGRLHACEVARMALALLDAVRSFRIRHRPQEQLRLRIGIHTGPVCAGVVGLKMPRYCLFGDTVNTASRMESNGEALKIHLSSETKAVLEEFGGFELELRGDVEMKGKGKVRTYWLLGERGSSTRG
# Chain of Furin (Homo sapiens) (P09958 whole entry, looked up): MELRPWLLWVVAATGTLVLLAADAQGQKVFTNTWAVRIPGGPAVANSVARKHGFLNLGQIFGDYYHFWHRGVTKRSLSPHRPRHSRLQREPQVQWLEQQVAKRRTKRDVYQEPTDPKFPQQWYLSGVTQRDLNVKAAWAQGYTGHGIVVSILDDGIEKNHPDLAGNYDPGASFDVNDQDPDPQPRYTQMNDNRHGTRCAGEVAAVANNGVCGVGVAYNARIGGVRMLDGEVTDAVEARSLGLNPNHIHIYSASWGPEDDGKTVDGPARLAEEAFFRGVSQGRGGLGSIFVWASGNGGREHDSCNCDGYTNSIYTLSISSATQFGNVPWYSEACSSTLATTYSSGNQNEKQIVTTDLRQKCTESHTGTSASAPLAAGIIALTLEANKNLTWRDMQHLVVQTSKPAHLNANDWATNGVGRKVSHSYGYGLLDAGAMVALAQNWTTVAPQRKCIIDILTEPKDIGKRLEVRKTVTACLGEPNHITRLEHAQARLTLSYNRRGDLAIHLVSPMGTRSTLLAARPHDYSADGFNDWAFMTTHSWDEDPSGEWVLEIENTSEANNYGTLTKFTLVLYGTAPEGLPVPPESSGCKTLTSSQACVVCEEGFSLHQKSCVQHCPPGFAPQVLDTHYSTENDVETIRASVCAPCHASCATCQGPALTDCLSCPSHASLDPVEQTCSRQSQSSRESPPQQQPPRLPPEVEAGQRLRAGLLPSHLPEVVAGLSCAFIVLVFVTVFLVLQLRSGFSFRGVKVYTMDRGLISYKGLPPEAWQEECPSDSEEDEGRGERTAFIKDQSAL
# Chain of N-terminal Xaa-Pro-Lys N-methyltransferase 1 (Homo sapiens) (Q9BV86 whole entry, looked up): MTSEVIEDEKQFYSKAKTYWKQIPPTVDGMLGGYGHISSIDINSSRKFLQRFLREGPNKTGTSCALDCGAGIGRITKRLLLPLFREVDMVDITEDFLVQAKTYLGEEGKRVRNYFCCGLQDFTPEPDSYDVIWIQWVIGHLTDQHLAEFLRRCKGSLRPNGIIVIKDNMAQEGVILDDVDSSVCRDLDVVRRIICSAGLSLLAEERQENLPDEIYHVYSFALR
smiles,measurement,setting,value
COc1cccc([C@@H]2Oc3ccc(OC)cc3C(=O)[C@@H]2O)c1,Potency,[1],inactive
same,Potency,[2],inactive
Cc1c(NS(=O)(=O)c2ccccc2)cc(C(C)C)c(O)c1S(=O)(=O)c1ccc(Cl)cc1,Potency,[3],inactive
O=C1OC2(c3ccccc31)c1ccc3cc(O)ccc3c1Oc1c2ccc2cc(O)ccc12,Potency,[3],inactive
COc1ccc([C@]23Cc4cc(C#N)ccc4[C@H](O2)c2c(cc(C)n(-c4ccccc4)c2=O)O3)cc1,Potency,[1],inactive
same,Potency,[2],inactive
CCOC(=O)CN1C(=O)[C@]2(O[C@H](COc3ccccc3)CC3=CCCC32)c2c(Br)cccc21 (stereo partly drawn),Potency,[1],inactive
same,Potency,[2],inactive
CCOC(=O)CN1C(=O)[C@]2(O[C@H](COc3ccccc3)CC3=C2CCC3)c2ccccc21,Potency,[1],inactive
same,Potency,[2],inactive
O=C1N(Cc2ccccc2C(F)(F)F)c2ccccc2[C@@]12O[C@H](COc1ccccc1)CC1=C2CCC1,Potency,[1],inactive
same,Potency,[2],inactive
CSc1nc(N)c2ncn([C@@H]3O[C@H](COP(=O)(O)OP(=O)(O)OP(=O)(O)O)C(O)[C@H]3O)c2n1 (stereo partly drawn),Potency,[4],50.1 µM (active)
NC(=O)[C@@H](CCCN=C(N)N)NC(=O)[C@@H](CCCN=C(N)N)NC(=O)[C@@H](CCCN=C(N)N)NC(=O)[C@@H](CCCN=C(N)N)NC(=O)[C@@H](CCCN=C(N)N)NC(=O)[C@H](N)CCCN=C(N)N,Potency,[3],2.51 µM (active)
CC(=O)NC(CC(C)C)C(=O)NC(CC(C)C)C(=O)NC(C=O)CCCN=C(N)N (stereo not drawn),Potency,[3],inactive
N.N.N.N.N.N.N.N.N.N.N.N.N.N.O.O.[Cl-].[Cl-].[Cl-].[Cl-].[Cl-].[Cl-].[Ru+4].[Ru+5].[Ru+5],Potency,[4],44.7 µM (active)
O=C(O)Cn1ccc2cc(OCc3cccc(-c4cccc(C(F)(F)F)c4)c3)cnc21,Potency,[3],63.9 µM (active)
same,Potency,[5],56.9 µM (active)
same,Potency,[6],40.3 µM (active)
same,Potency,[7],inactive
same,Potency,[8],141 µM (active)
same,Potency,[9],28.2 µM (active)
same,Potency,[10],30.2 µM (active)
